Screening results as filed in PubChem BioAssay.
Shown are actives, neighbours in structure and some others; about 3.4% of the full set was active somewhere.
MITF act: activators of MITF-driven TRPM1 promoter activity in SK-MEL-5 cells | SK-MEL-5 TRPM1-promoter luciferase, 24 h; % of positive control, neutral wells = 0 | AID 588334 | 300,000 tested, 0.75% active | activation, % at 12.5 µM;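 active = mean activation of at least 80% with every replicate also reaching 80%; inconclusive = mean reaches 80% but some replicate falls short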
Env fusion inh: HIV envelope-mediated fusion inhibition; HeLa-JRFL Env/CEM21 cell fusion, luciferase; inhibition, % at 12.3 µM; 360,000 tested, 1.1% active;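 active = mean replicate inhibition score of at least 50 and every replicate individually at or above 50; inconclusive = only one of the two criteria met; inactive = mean below 50 and not all replicates reaching 50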
miR122 inh: miR-122 inhibition in Huh7 cells. Huh7 miR-122 Renilla luciferase sensor, 48 h; neutral wells = 0, positive control = 100. activation (reporter increase), % at 12.5 µM. 340,000 tested, 0.3% active;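 active = mean replicate activation score at least 90 and every replicate individually at or above 90; inconclusive = only one of the two criteria met; inactive = neither criterion met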;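 note: higher luciferase means less miR-122 activity so hits act as miR-122 inhibitors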
esBAF inh: SWI/SNF esBAF complex inhibition | mouse ES cells, Bmi1-luciferase knock-in reporter, 24 h; 100% = twice the neutral-well signal | reporter increase, % at 12.5 µM | 350,000 tested, 2% active | AID 602393; in the data active = activation above about 40%; inconclusive = no clear call, values can overlap the other calls;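 note: a rise in the Bmi1 reporter signal indicates esBAF inhibition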
Wnt bcat act: activators of Wnt/beta-catenin signaling | activation, % at 9.35 µM | 300,000 tested, 1.2% active | Wnt/beta-catenin reporter cell assay, activator, plate reader | AID 743398; in the data active = activation above about 30%, passing the limit was not always enough; inconclusive = no clear call, values can overlap the other calls
Large screens that a line does not name were inactive; ! = not active in a repeat; [ ] = dose if it differs, or a comment.

CNC[C@@H]1OCCCC[C@@H](C)Oc2ccc(NS(C)(=O)=O)cc2C(=O)N([C@@H](C)CO)C[C@@H]1C	none (no result: MITF act, Wnt bcat act)
c1ccc2c(c1)NC(c1ccncc1)n1c-2nc2ccccc21 (configuration not stated)	Wnt bcat act 56 (no result: esBAF inh)
Cc1cc(NC(=O)c2noc3c2CCCCC3)no1	none (no result: Env fusion inh)
O=C(c1ccc(F)cc1)N1CCC(c2ccccc2)C1 (configuration not stated)	Wnt bcat act 34.2 (no result: MITF act)
CN(CCc1ccccn1)c1ccccc1	esBAF inh 48 (no result: miR122 inh)
O=C(/C=C/c1ccco1)Nc1cccnc1Cl	Wnt bcat act 36 (no result: MITF act)
CO[C@H]1CN(C)C(=O)c2ccc(NC(=O)c3nc4ccccc4s3)cc2OC[C@@H](C)N(Cc2cncnc2)C[C@@H]1C	none (no result: MITF act, Env fusion inh, miR122 inh, Wnt bcat act)
COc1ccc(Cl)cc1NC(=O)C(C)NC(c1ccccc1)c1ccccc1 (configuration not stated)	Env fusion inh 59 (no result: esBAF inh, Wnt bcat act)
Cc1cccc(NC(=O)COC(=O)c2cccc(S(=O)(=O)N3CCCCCC3)c2)c1	none (no result: Env fusion inh, miR122 inh)
Cc1cccc(-c2noc(Cc3ccccc3)n2)c1	MITF act inconclusive, esBAF inh 103
CN(C)/C=C(\C#N)C(=O)Nc1ccc(F)c(Cl)c1	Wnt bcat act 37 (no result: MITF act, miR122 inh, esBAF inh)
OCCCn1c(-c2ccccc2)csc1=Nc1ccccc1	none
COc1ccc(-c2noc(-c3csc([C@@H]4C[C@H](O)[C@@H](CO)O4)n3)n2)cc1OC	none (no result: MITF act)
Cc1cc(NC(=O)CS(=O)(=O)c2cn(Cc3cccc(F)c3)c3ccccc23)no1	Env fusion inh 73
CCOC(=O)Nc1nc(-c2ccccc2)c(C(=O)c2ccc(Cl)cc2)s1	miR122 inh 110 (no result: Env fusion inh, esBAF inh, Wnt bcat act)
O=C(C[C@H]1CC[C@@H](NC(=O)c2cccc(F)c2)[C@@H](CO)O1)NCc1ccc(Oc2ccccc2)cc1	Env fusion inh 71[16.7 µM] (no result: MITF act, miR122 inh, Wnt bcat act)
CC(=O)N(C)C[C@H]1Oc2ncc(C#Cc3ccccc3F)cc2C(=O)N([C@@H](C)CO)C[C@H]1C	none (no result: MITF act, Wnt bcat act)
Cc1ccc(S(=O)(=O)N[C@H]2C=C[C@@H](CC(=O)N3CCC(Cc4ccccc4)CC3)O[C@H]2CO)cc1	Env fusion inh 56[16.7 µM] (no result: MITF act, Wnt bcat act)
COc1ccc(C(=O)OCc2cc(=O)oc3cc(C)ccc23)cc1S(=O)(=O)N1CCOCC1	none (no result: MITF act)
O=C(Nc1nccs1)c1ccc(-c2ccc(F)c(Cl)c2)o1	MITF act 113, esBAF inh 57
O=C(Nc1ncc([N+](=O)[O-])s1)c1cccs1	Wnt bcat act 42!
O=C(NC1CCCCCC1)C(=O)NC1CC1	none (no result: MITF act)
CC(C)OCCCN1CN(S(=O)(=O)c2ccccc2)c2nc3ccccc3nc21	esBAF inh 43.4 (no result: Env fusion inh)
C[C@@H]1CN([C@H](C)CO)C(=O)c2cc(NC(=O)Cc3cn(C)c4ccccc34)ccc2O[C@H]1CN(C)S(=O)(=O)c1ccc(Cl)cc1	none (no result: MITF act, Wnt bcat act)
CCCN=Cc1sc2ccc(OCC)cc2c1O	MITF act 101, esBAF inh 77 (no result: miR122 inh)
O=C(C[C@H]1CC[C@H](NC(=O)c2ccc3c(c2)OCO3)[C@@H](CO)O1)NC1Cc2ccccc2C1	none (no result: MITF act, Wnt bcat act)
CC(=O)Nc1ccc(OCc2cccc([N+](=O)[O-])c2)cc1	Wnt bcat act 59 (no result: miR122 inh, esBAF inh)
C=CCc1c(C)nc2ccc(C(=O)OCC)cc2c1Cl	esBAF inh 53
C[C@H](CO)N1C[C@H](C)[C@H](CN(C)Cc2ccc(C(F)(F)F)cc2)OCCCC[C@H](C)Oc2ccc(NC(=O)CCCN(C)C)cc2C1=O	none (no result: MITF act, Wnt bcat act)
CCOC(=O)c1c(C)oc2c1C(=O)c1ccccc1C2=O	esBAF inh 49.2 (no result: miR122 inh)
N#Cc1ccc(CSc2nnc(Nc3ccccc3)s2)cc1	none
CCOC(=O)c1ccc(NC(=O)c2cccc(C)c2[N+](=O)[O-])cc1	none (no result: miR122 inh, esBAF inh)
Cc1ccc(NC(=O)C(=O)NCC2CCCN2S(=O)(=O)c2cccs2)cc1C (configuration not stated)	none
COCC(=O)Nc1ccc2c(c1)OC[C@@H](C)N(C(=O)Cc1cccnc1)C[C@H](C)[C@H](OC)CN(C)C2=O	none (no result: MITF act, Env fusion inh, miR122 inh, Wnt bcat act)
O=C(Nc1cccc(-c2ccc(N3CCOCC3)nn2)c1)c1ccc([N+](=O)[O-])cc1	MITF act 98.9, esBAF inh 52.1, Wnt bcat act 31.5
c1ccc(Nc2ccc3c4c(cccc24)CC3)cc1	none (no result: MITF act)
COc1ccc(C#Cc2cnc3c(c2)C(=O)N([C@@H](C)CO)C[C@@H](C)[C@H](CN(C)C(=O)Nc2cccc(OC)c2)O3)cc1	none (no result: MITF act, Wnt bcat act)
CCNC(=O)C[C@@H]1CC[C@@H]2[C@H](COC[C@@H](O)CN2C(=O)c2cc(Cl)cc(Cl)c2)O1	none (no result: MITF act, Env fusion inh, Wnt bcat act)
CC(C)NC(=O)N(C)C[C@H]1Oc2ncc(C#CCC3CCCC3)cc2C(=O)N([C@@H](C)CO)C[C@H]1C	none (no result: MITF act, Wnt bcat act)
N#CCn1cnc2c(oc3ccccc32)c1=O	none (no result: Env fusion inh, miR122 inh, Wnt bcat act)
O=C(Nc1ccc(F)cc1F)c1cccc(C(=O)Nc2ccc(F)cc2F)n1	Env fusion inh 57.8 (no result: miR122 inh)
COc1ccc2c(c1)CC/C(=C\c1ccc(OC)c(Cn3nc(C)cc3C)c1)C2=O	none (no result: MITF act)
COc1ccc(-n2nc3cc(C)c(N)c(Br)c3n2)cc1	none (no result: MITF act, Env fusion inh)
O=C(Nc1ccc(F)cc1F)c1ccc(-n2cccn2)nc1	none (no result: miR122 inh, esBAF inh)
Brc1ccc(-c2nnc(-c3ccco3)o2)cc1	MITF act inconclusive, esBAF inh 60 (no result: Env fusion inh, Wnt bcat act)
CN(C)C(=O)C[C@H]1CC[C@H]2[C@@H](COC[C@H](O)CN2C(=O)C2CC2)O1	none (no result: MITF act, Env fusion inh, Wnt bcat act)
COc1ccc(OCC(=O)Nc2ccc(N3CCOCC3)c(Cl)c2)cc1	none (no result: MITF act, Wnt bcat act)
N#Cc1cc2c(nc1SCc1ccncc1)CCC2	esBAF inh 43.5 (no result: Env fusion inh)
Nc1nc(-c2ccc(Cl)cc2)cs1	none (no result: MITF act, miR122 inh, esBAF inh)
CN(C)c1ccc(-c2csc(C(C)(O)c3cccc(F)c3)n2)cc1 (configuration not stated)	esBAF inh 45.1 (no result: MITF act)
CC(=O)c1c(C)[nH]c(C(=O)COC(=O)c2nccnc2N)c1C	none (no result: Env fusion inh, miR122 inh)
Cc1ccc(O)c(NC(=O)c2cc(-c3ccc(F)cc3)on2)c1	none
COc1ccc(Nc2cc(C)nc3nc(C)nn23)c(OC)c1	none (no result: MITF act)
O=[N+]([O-])c1cccc(-c2nnn(C34CC5CC(CC(C5)C3)C4)n2)c1	esBAF inh 49.6 (no result: Env fusion inh, Wnt bcat act)
CCCC(=O)Nc1ccc2c(c1)C(=O)N(C)C[C@H](OC)[C@@H](C)CN(Cc1ccc(-c3ccccn3)cc1)[C@@H](C)CO2	esBAF inh 111.8 (no result: MITF act, Env fusion inh, miR122 inh, Wnt bcat act)
N#CC1=C(SCC(=O)Nc2ccccc2)NC(=O)CC1c1ccco1 (configuration not stated)	esBAF inh 79.0 (no result: Env fusion inh, Wnt bcat act)
C[C@H]1CCCCO[C@H](CN(C)Cc2ccncc2)[C@@H](C)CN([C@@H](C)CO)C(=O)c2cc(NC(=O)Nc3ccc(F)cc3)ccc2O1	none (no result: MITF act, Wnt bcat act)
COc1ccc2c3c([nH]c2c1)[C@H](CO)N(C(=O)Nc1ccc(F)cc1)CC31CCN(CC2CC2)CC1	none (no result: MITF act, miR122 inh, esBAF inh, Wnt bcat act)
C[C@@H]1CN([C@@H](C)CO)C(=O)c2cccc(NC(=O)C3CCOCC3)c2O[C@@H]1CN(C)Cc1ccc2c(c1)OCO2	none (no result: MITF act, Wnt bcat act)
O=C(CNC(=O)N1CC(=O)Nc2ccccc21)NCc1ccccc1	none
Cc1csc(SCC(=O)Nc2nc(-c3ccccc3)cs2)n1	none (no result: Env fusion inh, Wnt bcat act)
